For seven compounds, Potency results are on record in PubChem BioAssay (Tox21).

Assay [1] in a line: Nuclear factor erythroid 2-related factor 2/antioxidant responsive element (Nrf2/ARE) small molecule agonists: qHTS cell viability counter screen in human keratinocytes (AID 1919968; active means well fitted curve in the direction sought with a large enough effect in the repeat runs; an effect the other way counts as inactive or inconclusive; further: nearly all actives have a fitted effect of over 55% in size). In outline:
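CellTiter-Fluor fluorescence, read 1 h after reagent, gave viability in the same wells as the ARE-luciferase assay. KeratinoSens cells (1,500/well) had 23 h compound exposure at 37 C/5% CO2 following 5 h plating.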
(qHTS replaces the single test concentration by a dilution series.)

Assay [2] is described as follows: Nuclear factor erythroid 2-related factor 2/antioxidant responsive element (Nrf2/ARE) small molecule agonists: luciferase reporter gene qHTS assay in human keratinocytes (AID 1919969). Further: nearly all actives have a fitted effect of over 35% in size. Further: potency means the concentration at half of the fitted maximal effect.
Assay [3] addresses Gonadotropin-releasing hormone receptor (Homo sapiens) (UniProt P30968). Nature of the assay: Human gonadotropin-releasing hormone receptor (GnRHR) small molecule agonists, calcium flux assay in GnRHR-HEK293 cells (AID 1920063). Further: nearly all actives have a fitted effect of over 35% in size. In a few lines: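 Agonist mode: compounds at 15 concentrations, in triplicate, went onto calcium dye-loaded GnRHR-HEK293 cells. Intracellular calcium was then followed as 480/540 nm fluorescence at 1 s intervals over 3 min.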
(Calcium assays in cells follow changes in intracellular calcium, usually with a dye or a luminescent sensor.)

Assay [4] concerns the target KiSS-1 receptor (Homo sapiens) (UniProt Q969F8). Nature of the assay: Human kisspeptin (KISS1R) small molecule agonists, calcium flux assay in KISS1R-HEK293 cells (AID 1920064; active means well fitted curve in the direction sought with a large enough effect in the repeat runs; an effect the other way counts as inactive or inconclusive). In outline: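 Agonist mode: intracellular calcium rise tracked at 1 s intervals over 3 min (480/540 nm) immediately after compound addition to dye-loaded KISS1R-HEK293 stable cells. Each compound tested at 15 concentrations in triplicate.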

Assay [5] is described as follows: G protein-coupled receptor (GPCR) small molecule agonists, calcium flux assay: HEK293 wild type cell line counter screen (AID 1920065). In a few lines: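 Calcium flux counter screen: compound added in agonist mode at 15 concentrations in triplicate to dye-loaded parental HEK293 cells. Fluorescence (480/540) read kinetically for 3 min; ATP served as positive control.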

The nature of assay [6]: p53 small molecule agonists, cell-based qHTS assay with human liver microsomes (AID 1963577).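 Further: p53 response element beta-lactamase reporter cells with liver microsomes plus NADPH.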 In outline:
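Metabolically competent format: test substances, human liver microsomes and NADPH (both 0.5 mg/mL final) incubated with p53RE-bla cells 16 h at 37 C. Beta-lactamase reporter signal then quantified by fluorescence.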

Assay [7] is described as follows: p53 small molecule agonists, cell-based qHTS assay with rat liver microsomes (AID 1963578). In a few lines: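 Each plate received p53RE-bla cells, then compound, then rat liver microsomes and NADPH (both 0.5 mg/mL final). Plates were held 16 h at 37 C, and beta-lactamase activity was detected with LiveBLAzer over 2 h.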
Assay [8] can be described thus: p53 small molecule agonists, cell-based qHTS assay with human liver microsomes: qHTS cell viability counter screen (AID 1963579). Further: nearly all actives have a fitted effect of over 45% in size. In outline:
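Tox21 library compounds, delivered from DMSO stocks, were tested on p53RE-bla cells together with 0.5 mg/mL human liver microsomes and 0.5 mg/mL NADPH (final) over 16 h at 37 C; CellTiter-Glo luminescence served as the cytotoxicity measure.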

Assay [9] in a line: p53 small molecule agonists, cell-based qHTS assay with rat liver microsomes: qHTS cell viability counter screen (AID 1963580). Further: nearly all actives have a fitted effect of over 45% in size. In a few lines: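 Rat liver microsome (0.5 mg/mL final) and NADPH (0.5 mg/mL final) co-incubation with compounds for 16 h at 37 C on HCT-116 p53RE-bla cells; cytotoxicity taken from intracellular ATP luminescence.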
Assay [10] can be described thus: p53 small molecule agonists, cell-based qHTS assay: qHTS cell viability counter screen (AID 1963581). Further: nearly all actives have a fitted effect of over 45% in size. In outline: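 Counter screen read by CellTiter-Glo luminescence (ATP content, 30 min at room temperature), run in the same wells as the beta-lactamase reporter read. HCT-116 p53RE-bla cells saw compounds for 16 h at 37 C.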
The nature of assay [11]: p53 small molecule agonists, cell-based qHTS assay (AID 1963582; active means well fitted activation curve with a large enough effect in the signal ratio in the repeat runs, not every such curve was filed as active; the % refers to the signal ratio). In outline:
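Read-out is beta-lactamase FRET fluorescence after 2 h at room temperature with LiveBLAzer B/G substrate. p53 response element-bla cells were treated 16 h at 37 C with compounds in DMSO, added 5 h after seeding.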

In assay [12] the target is 5-hydroxytryptamine receptor 2A (Homo sapiens) (UniProt P28223). Nature of the assay: 5-hydroxytryptamine receptor 2A (HTR2A) small molecule agonists, cell-based qHTS assay (AID 1963587). Further: nearly all actives have a fitted effect of over 30% in size. In a few lines:
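Kinetic calcium-flux fluorescence (2 min, 1 sec intervals) after compound addition in agonist mode. HTR2A-CHO cells were cultured 18 h, then dye-loaded 1 h at 37 C.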

Assay [13] in a line: cAMP Responsive Elements (CRE) small molecule agonists, cell-based qHTS assay (AID 1963590). In a few lines: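 Agonist mode: compound added to CRE-bla HEK 293T cells (2,000/well, 18 h after plating) for 3 h at 37 C/5% CO2. Reporter activity detected via FRET beta-lactamase substrate, 2 h room-temperature loading.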
A short description of assay [14]: cAMP Responsive Elements (CRE) small molecule antagonists, cell-based qHTS assay (AID 1963591; active means well fitted inhibition curve with a large enough effect in the signal ratio in the repeat runs, not every such curve was filed as active; the % refers to the signal ratio). In a few lines: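 Antagonist mode: compounds are added alongside the adenylyl cyclase activator NKH477 (0.25 uM final) to CRE-bla HEK293T cells for 3 h. LiveBLAzer FRET substrate, 2 h at room temperature, reports bla expression.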
Assay [15] has as its target Beta-2 adrenergic receptor (Homo sapiens) (UniProt P07550). Description: Adrenergic beta2 receptor (ADRB2) small molecule antagonists, cell-based qHTS assay (AID 1963592). Further: series mostly up to about 92 µM; nearly all actives have a fitted effect of over 50% in size. In outline:
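Assay format: CHO-ADRB2 cells, 18-20hr seeding at 37C/5% CO2, then compound plus 1nM isoproterenol agonist mix for 0.5hr RT. Homogeneous time-resolved fluorescence cAMP detection after 1hr, expressed as 665/615 nm ratio.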

For assay [16] the target is unchanged. Description: Adrenergic beta2 receptor (ADRB2) small molecule agonists, cell-based qHTS assay (AID 1963593).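 Further: CHO cells stably overexpressing human ADRB2.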 In outline: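 CHO cells stably over-expressing ADRB2 were plated overnight at 37C, then dosed with compounds plus a stimulation mix containing 100uM IBMX and 25uM Ro-20-1724 for 0.5hr at room temperature. cAMP was measured by HTRF competition, 1hr.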

In assay [17] the target is D(2) dopamine receptor (Homo sapiens) (UniProt P14416). Description: Dopamine D2 receptor (DRD2) small molecule agonists, cell-based qHTS assay (AID 1963594). Further: nearly all actives have a fitted effect of over 35% in size. In outline: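 cAMP accumulation in DRD2-HEK293 cells measured by HTRF after 1 h detection; compounds added 10 min before NKH477 (200nM […]) forskolin-analogue stimulation, 30 min at room temperature, with Ro20-1724 present at 0.1 mM final.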
Chain of D(2) dopamine receptor (Homo sapiens) (P14416 whole entry, looked up): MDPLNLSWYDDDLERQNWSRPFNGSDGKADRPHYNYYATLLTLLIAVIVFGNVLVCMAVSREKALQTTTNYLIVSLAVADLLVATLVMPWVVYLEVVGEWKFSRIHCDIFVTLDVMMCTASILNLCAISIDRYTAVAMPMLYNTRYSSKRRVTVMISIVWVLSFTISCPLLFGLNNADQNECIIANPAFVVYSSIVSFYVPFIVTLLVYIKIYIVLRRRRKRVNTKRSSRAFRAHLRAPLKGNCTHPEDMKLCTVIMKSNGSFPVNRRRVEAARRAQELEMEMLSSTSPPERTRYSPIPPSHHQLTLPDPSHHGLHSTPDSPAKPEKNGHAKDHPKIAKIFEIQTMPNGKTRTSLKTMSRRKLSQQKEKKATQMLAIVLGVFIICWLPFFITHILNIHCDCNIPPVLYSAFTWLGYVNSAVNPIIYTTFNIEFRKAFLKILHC

Assay [18] shares this target. Nature of the assay: Dopamine D2 receptor (DRD2) small molecule antagonists, cell-based qHTS assay (AID 1963595; active means well fitted inhibition curve with a large enough effect in the signal ratio in the repeat runs, with a control signal flat; the % refers to the signal ratio). In a few lines:
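Human DRD2 antagonist qHTS measuring cAMP by HTRF. The cells are exposed to compound for 10 min, then to NKH477 (200 nM) and quinpirole (12 nM) for 30 min at RT, with Ro20-1724 (0.1 mM) present throughout.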

Assay [19] addresses Muscarinic acetylcholine receptor M1 (Homo sapiens) (UniProt P11229). Description: Cholinergic receptor muscarinic 1 (CHRM1) small molecule antagonists, cell-based qHTS assay (AID 1963588). Further: nearly all actives have a fitted effect of over 40% in size. In a few lines:
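Compounds were tested at 15 concentrations in three independent runs. Dye-loaded CHRM1-CHO cells were exposed 5 min at room temperature before stimulation by acetylcholine added at 50nM. Intracellular calcium was read kinetically on FDSS for 3 min.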

The structures appear in SMILES notation. Several values for one entry are separate records, joined by “and”; a condition that tells them apart may be missing. Identical values can stand only once. Results filed as inconclusive are left out. More than one record can exist for a structure, and the calls need not agree. Activity calls are given as the source filed them. Unless noted, the call rests on the fitted dose curve.

Chain of Muscarinic acetylcholine receptor M1 (Homo sapiens) (P11229 whole entry, looked up): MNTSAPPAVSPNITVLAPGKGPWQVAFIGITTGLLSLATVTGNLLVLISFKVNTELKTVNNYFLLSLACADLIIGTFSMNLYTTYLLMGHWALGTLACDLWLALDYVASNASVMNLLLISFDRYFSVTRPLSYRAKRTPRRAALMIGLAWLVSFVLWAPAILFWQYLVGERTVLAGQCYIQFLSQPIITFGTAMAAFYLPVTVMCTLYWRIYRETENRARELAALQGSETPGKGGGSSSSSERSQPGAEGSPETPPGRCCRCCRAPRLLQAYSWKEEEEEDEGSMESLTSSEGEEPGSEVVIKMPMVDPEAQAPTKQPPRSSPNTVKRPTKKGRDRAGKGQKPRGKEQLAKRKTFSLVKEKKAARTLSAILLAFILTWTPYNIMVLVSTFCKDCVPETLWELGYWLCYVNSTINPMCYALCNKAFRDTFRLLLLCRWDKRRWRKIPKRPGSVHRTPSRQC
Chain of Gonadotropin-releasing hormone receptor (Homo sapiens) (P30968 whole entry, looked up): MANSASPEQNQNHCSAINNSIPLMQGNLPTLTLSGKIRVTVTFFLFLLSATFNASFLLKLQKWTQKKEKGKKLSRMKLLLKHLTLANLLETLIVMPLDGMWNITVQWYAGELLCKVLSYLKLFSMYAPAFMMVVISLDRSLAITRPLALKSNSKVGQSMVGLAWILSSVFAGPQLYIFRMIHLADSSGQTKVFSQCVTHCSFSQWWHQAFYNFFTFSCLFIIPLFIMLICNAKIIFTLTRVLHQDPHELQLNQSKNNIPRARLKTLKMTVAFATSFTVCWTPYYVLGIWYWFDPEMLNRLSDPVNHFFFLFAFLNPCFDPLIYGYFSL
Chain of 5-hydroxytryptamine receptor 2A (Homo sapiens) (P28223 whole entry, looked up): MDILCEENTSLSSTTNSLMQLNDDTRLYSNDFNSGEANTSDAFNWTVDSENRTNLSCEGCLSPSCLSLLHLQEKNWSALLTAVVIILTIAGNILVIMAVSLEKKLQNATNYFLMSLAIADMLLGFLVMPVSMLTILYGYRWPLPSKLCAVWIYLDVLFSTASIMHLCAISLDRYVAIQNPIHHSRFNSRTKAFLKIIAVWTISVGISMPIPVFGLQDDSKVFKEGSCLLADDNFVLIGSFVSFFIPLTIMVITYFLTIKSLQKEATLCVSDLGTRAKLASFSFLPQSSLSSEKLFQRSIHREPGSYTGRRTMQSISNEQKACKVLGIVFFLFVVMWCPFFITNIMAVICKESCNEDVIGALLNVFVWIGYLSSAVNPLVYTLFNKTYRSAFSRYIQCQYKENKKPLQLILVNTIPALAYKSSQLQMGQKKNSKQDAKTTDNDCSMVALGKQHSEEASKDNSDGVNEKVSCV
Chain of Beta-2 adrenergic receptor (Homo sapiens) (P07550 whole entry, looked up): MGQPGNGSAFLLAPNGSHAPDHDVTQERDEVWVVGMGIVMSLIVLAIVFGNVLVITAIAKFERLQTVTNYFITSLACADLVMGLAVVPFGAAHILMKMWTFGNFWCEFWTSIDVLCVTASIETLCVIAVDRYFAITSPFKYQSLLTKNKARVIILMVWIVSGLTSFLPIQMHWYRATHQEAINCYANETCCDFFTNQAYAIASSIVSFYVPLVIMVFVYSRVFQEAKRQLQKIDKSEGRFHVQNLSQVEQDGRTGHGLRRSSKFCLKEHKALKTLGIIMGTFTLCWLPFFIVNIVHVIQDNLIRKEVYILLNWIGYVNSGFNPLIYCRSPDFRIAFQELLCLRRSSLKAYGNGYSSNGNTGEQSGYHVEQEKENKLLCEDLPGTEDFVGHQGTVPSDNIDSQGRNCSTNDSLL
Chain of KiSS-1 receptor (Homo sapiens) (Q969F8 whole entry, looked up): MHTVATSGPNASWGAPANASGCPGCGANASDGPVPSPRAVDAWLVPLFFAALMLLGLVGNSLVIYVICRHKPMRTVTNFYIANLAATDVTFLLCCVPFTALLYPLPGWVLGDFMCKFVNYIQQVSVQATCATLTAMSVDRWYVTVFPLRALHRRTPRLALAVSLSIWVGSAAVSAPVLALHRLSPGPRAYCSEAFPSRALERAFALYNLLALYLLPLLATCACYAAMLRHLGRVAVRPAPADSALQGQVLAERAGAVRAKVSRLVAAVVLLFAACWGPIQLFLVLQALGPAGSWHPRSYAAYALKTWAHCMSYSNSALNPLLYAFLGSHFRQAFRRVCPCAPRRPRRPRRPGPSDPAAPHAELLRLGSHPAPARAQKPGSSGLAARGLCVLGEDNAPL

Take `Cc1cc(C(C)(C)C)c(O)c(C(C)(C)C)c1`: the Potency result in [1], in [3], in assay [4], in assay [5], in assay [6] and in assay [7] was “inactive” in each case. In addition, the Potency result in assay [8], in [9], in [10], in assay [11], in [12] and in [13] was “inactive” each time. For the same compound, the Potency result in assay [14], in [15], in [16], in assay [17] and in assay [18] was “inactive” in each case. Also, the Potency in [2] was 24.4 µM (active) and 48.6 µM (active).
Turning to `C[C@]12C=CC(=O)C=C1CC[C@H]1[C@@H]3C[C@@H](O)[C@](O)(C(=O)CO)[C@@]3(C)C[C@H](O)[C@@]12F`, the Potency entry in assay [1], in assay [2], in [3], in assay [4], in assay [5] and in assay [6] was “inactive” each time. Moreover, the Potency entry in [7], in assay [8], in [9], in [10], in assay [11] and in assay [13] was “inactive” in each case. Also, the Potency result in assay [14], in assay [15], in [16], in assay [17] and in [18] was “inactive” each time.
Regarding `Nc1ccc(C(=O)O)cc1`, the Potency entry in assay [1], in [2], in [3], in [4], in [5] and in assay [6] was “inactive” throughout. The Potency result in [7], in assay [8], in assay [9], in assay [10], in assay [11] and in assay [12] was “inactive” each time. Moreover, the Potency entry in assay [19], in assay [13], in assay [14], in assay [15], in [17] and in assay [18] was “inactive” each time.
As for `O=C1O[C@H]([C@@H](O)CO)C(O)=C1O`, the Potency result in assay [1], in [3], in assay [4], in assay [5], in assay [6] and in assay [7] was “inactive” in each case. Also, the Potency result in assay [8], in [9], in assay [10], in assay [11], in assay [13] and in assay [14] was “inactive” in each case. Besides, the Potency result in assay [15], in [16], in [17] and in assay [18] was “inactive” throughout. For the same compound, in assay [2], the Potency result is “inactive and 61.1 µM (active)”.
On to `C[C@]12C=CC(=O)C=C1CC[C@@H]1[C@@H]2C(=O)C[C@@]2(C)[C@H]1CC[C@]2(O)C(=O)CO`, for which the Potency entry in [1], in assay [2], in assay [3], in assay [4], in assay [5] and in [6] was “inactive” each time. Also, the Potency result in [7], in [8], in [9], in [10], in [11] and in [13] was “inactive” in each case. The Potency result in assay [14], in assay [15], in assay [16], in [17] and in assay [18] was “inactive” throughout.
As for `CC(C)(C#N)c1cc(Cn2cncn2)cc(C(C)(C)C#N)c1`, the Potency entry in assay [1], in [2], in [3], in assay [4], in [5] and in assay [6] was “inactive” in each case. The Potency entry in assay [7], in assay [8], in [9], in assay [10], in assay [11] and in assay [13] was “inactive” throughout. For the same compound, the Potency entry in assay [14], in assay [15], in assay [16], in assay [17] and in [18] was “inactive” in each case.
For `COC(=O)c1ccc(O)cc1`, the Potency result in assay [1], in assay [2], in [3], in [4], in assay [5] and in assay [6] was “inactive” each time. The Potency result in assay [7], in assay [8], in assay [9], in [10], in [11] and in [13] was “inactive” each time. Moreover, the Potency result in assay [14], in [15], in assay [16] and in [17] was “inactive” each time.
